# Out of some 140,000 compounds screened, about 2,100 (1.5%) were called active. Only a selection was taken, and actives are over-represented in it overall. A number with no mark means an inactive call.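 Rule for the calls: active = viability at or under a set limit, the compound median less 4 SD (cut at about 6% in these data); inactive = the rest.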
# Experiment: primary screen for growth suppressors in beta-catenin knockout HCT116 cells (colon tumor, human) (AID 818);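 note: 0% = Hyamine 1622 control at 20 µM and 100% = untreated cell control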
# Conditions: CellTiter-Glo, 60 h, at 10 µM, hits give low values
row,SMILES,viability
1,COc1ccc(CC(=O)N/N=C(\C)c2ccccn2)cc1,3.98% (active)
2,CCOc1ccc2nc(Nc3nc4ccc(NC(C)=O)cc4s3)sc2c1,74.6%
3,COc1cccc(/C=N/Nc2ncc(C(F)(F)F)cc2Cl)c1O,2.51% (active)
4,CCOC(=O)C1=C(C)N=c2s/c(=C\C(=O)OC)c(=O)n2C1c1ccc(OC)cc1 (stereo not given),98.8%
5,CCC(C(=O)OCCN(CC)CC)c1ccccc1 (stereo not given),106%
6,CCOC(=O)c1c(C)[nH]c2c1-c1ccccc1C(=O)C2=O,1.06% (active)
7,COc1cccc2cc(C(=O)N(C)C)c(=O)oc12,1.59% (active)
8,CCC(C)(C(=O)Nc1ccccc1C)N(C(=O)CNC(C)=O)c1ccc(C)cc1 (stereo not given),92.2%
9,Cc1noc(COc2ccccc2OCC(O)CNC(C)(C)C)n1 (stereo not given),98.6%
10,CCn1c(SCc2ccc(C)cc2)nnc1-c1nn(-c2ccccc2)ccc1=O,103%
11,CCN(CC)c1ccc(/C=N/Nc2nc(C)cc(=O)[nH]2)cc1,76.5%
12,CCC(C(=O)OCC(=O)Nc1ccccc1-c1ccccc1)c1ccccc1 (stereo not given),92.8%
13,COc1cc(NC(=O)Nc2ccc(C)cc2)cc([N+](=O)[O-])c1,86.1%
14,COc1ccc(NC(=O)CC2C(=O)OCC3CCCCN32)cc1Cl (stereo not given),93.4%
15,Cc1cc2c(C)nc(N/N=C/c3ccccc3)nc2o1,92%
16,CCOc1ccc(NC(=S)N2CCC(N(C)CC3CCCO3)CC2)cc1 (stereo not given),96.9%
17,O=C(O)C1CC=C(Cl)CC1C(=O)NCc1ccccc1 (stereo not given),90%
18,CC1(c2ccccc2)CC(C)(C)N(C(=O)c2cc([N+](=O)[O-])cc([N+](=O)[O-])c2)c2ccccc21 (stereo not given),69%
19,CC(=O)Nc1ccc(S(=O)(=O)NCC(=O)OCc2cc(=O)oc3ccc4ccccc4c23)cc1,83.8%
20,O=C(c1cccc2ccccc12)N1CCN(c2ccccc2F)CC1,83.3%

row,SMILES,viability
1,Cc1ccc(Sc2ccncc2S(N)(=O)=O)cc1,87.3%
2,Cc1cc(C(C)(C)C)cc(C)c1N,100%
3,COc1ccc(S(=O)(=O)Nc2ccc(O)c(Sc3nc4ccccc4s3)c2)cc1,82.2%
4,Cc1c(/C=N/N2C(=O)C3C4C=CC(C4)C3C2=O)c2ccccc2n1C (stereo not given),90.7%
5,CCc1ccc(-c2nn(-c3ccccc3)cc2CSC(=N)N)cc1,1.57% (active)
6,CCC(C)NCCOCCOc1ccc(Br)cc1C (stereo not given),70.2%
7,O=C(Nc1cccc(Cl)c1)Nc1ccccc1NS(=O)(=O)c1cccs1,71.1%
8,O=[N+]([O-])c1ccc(N/N=C2/CCCCC2c2ccccn2)c([N+](=O)[O-])c1 (stereo not given),79.6%
9,CSc1nc2ccccc2cc1/C=C(\C#N)c1ccc(Cl)cc1Cl,4.22% (active)
10,C=CCOc1c(Br)cc(/C=N\n2nnnc2N)cc1OC,85.3%
11,CCN(CC)CCOc1ccc2c(c1)C(=NNC(=O)c1ccccn1)c1cc(OCCN(CC)CC)ccc1-2,0.37% (active)
12,COc1cc(OC)cc(C(=O)N[C@H](C(=O)OCC(=O)NC(C)c2ccccc2)C(C)C)c1 (stereo not given in full),83.7%
13,Cc1ccc(-n2[nH]c(C)c(/C=N/NC(=O)c3cccc([N+](=O)[O-])c3)c2=O)cc1C,3.51% (active)
14,CC(=O)c1sc(NC(=O)c2cccc3ccccc23)nc1C,87.1%
15,COc1cc(OC)nc(N/N=C(\c2ccccc2)c2ccncc2)n1,63.6%
16,Cn1cc([N+](=O)[O-])c(C(=O)Nc2ccc3c(c2)OCCO3)n1,5.15% (active)
17,CCOC(=O)CN(Cc1ccc(OC)c(OC)c1)S(=O)(=O)c1ccc(OC)cc1,91.4%
18,COc1cc(NS(=O)(=O)c2ccccc2)ccc1-n1nc(C)cc1C,101%
19,CCOc1cc(/C=N/NC(=O)OC)ccc1OCCSc1ccc(Cl)cc1,93.9%
20,COc1cc2c(cc1O)C(SC)=NC(C)(C)C2,2.29% (active)

row,SMILES,viability
1,CCCc1nc(SCC(=O)Nc2ccc(S(=O)(=O)N(C)C)cc2)c2ccccc2n1,72.2%
2,CCCCCC(=O)Nc1ccc(S(=O)(=O)Nc2ccc(Cl)nn2)cc1,102%
3,COc1ccc(C(CC(=O)O)NC(=O)Cc2ccccc2)cc1 (stereo not given),96.5%
4,O=C(Cn1c(-c2ccccn2)nc2ccccc21)NCCN1CCOCC1,98.8%
5,COC(=O)c1sc2ncccc2c1OCc1ccc(Cl)cc1Cl,67.4%
6,CC(C)(C)CC(C)(C)NCC(O)COCCOc1ccc(Br)cc1 (stereo not given),1.6% (active)
7,CCOc1ncccc1C(=O)N(CC)CC(=O)Nc1ccc(NC(C)=O)cc1,104%
8,CN(c1ccccc1)S(=O)(=O)c1ccc(Cl)c(C(=O)NCCc2c[nH]c3ccccc23)c1,78.7%
9,C/C(=N\NC(=O)Cc1ccc(F)cc1)c1ccc(F)cc1,99.1%
10,Cc1cc(NC(=O)CCC(=O)N(c2cccc(F)c2)C(C(=O)NC2CCCC2)c2ccncc2)no1 (stereo not given),94.3%
11,CCc1nccn1S(=O)(=O)c1cccc([N+](=O)[O-])c1,96.5%
12,Cc1cccc(CSc2ccc(-c3cccs3)nn2)c1,75.7%
13,C=CCNC(=O)/C=C/c1ccc(C(C)C)cc1,90.7%
14,O=C(Nc1ccc(CSc2ccccc2)cc1)c1ccc(CN2CCOCC2)cc1,12.2%
15,CCOC(=O)c1nn(-c2ccccc2F)c2nc(Nc3ccccc3)cc(=O)n12,94.3%
16,COC1=CCC2([N+](=O)[O-])CN(CC(=O)O)CC1([N+](=O)[O-])C2 (stereo not given),99%
17,CCOc1ccc(NC(=O)CCC(=O)n2nc(C)cc2C)cc1,96.2%
18,Cc1csc(NC(=O)NC2(C(F)(F)F)Oc3ccccc3O2)n1,5.7% (active)
19,CCOC(=O)NN1C(=O)c2ccccc2NC1c1ccccc1O (stereo not given),95%
20,COc1cc(Cl)c(C)cc1NC(=O)COC(=O)c1cc(SC)ccc1Cl,79.6%

# From PubChem BioAssay AID818 (SRMLSC, 2007)
